# Data reported in publication PMC4336329 (PLoS ONE, 2015).
# Hit rate of the full screen: of about 310,000 compounds, about 14,000 (4.5%) showed an effect of 50% or more. Effects have a minus sign here. For the sample, strong results were picked, then their nearest neighbours and some compounds at random.
# Target: human ether-à-go-go-related gene (hERG) potassium channel (human, UniProt Q12809)
# Assay: primary screen, population patch clamp on CHO cells stably expressing hERG; higher = less effect of the substance
# 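Note: peak tail current of the secondary pulse compared with the same well before compound.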
# Sequence of human ether-à-go-go-related gene (hERG) potassium channel (Q12809 whole entry, looked up): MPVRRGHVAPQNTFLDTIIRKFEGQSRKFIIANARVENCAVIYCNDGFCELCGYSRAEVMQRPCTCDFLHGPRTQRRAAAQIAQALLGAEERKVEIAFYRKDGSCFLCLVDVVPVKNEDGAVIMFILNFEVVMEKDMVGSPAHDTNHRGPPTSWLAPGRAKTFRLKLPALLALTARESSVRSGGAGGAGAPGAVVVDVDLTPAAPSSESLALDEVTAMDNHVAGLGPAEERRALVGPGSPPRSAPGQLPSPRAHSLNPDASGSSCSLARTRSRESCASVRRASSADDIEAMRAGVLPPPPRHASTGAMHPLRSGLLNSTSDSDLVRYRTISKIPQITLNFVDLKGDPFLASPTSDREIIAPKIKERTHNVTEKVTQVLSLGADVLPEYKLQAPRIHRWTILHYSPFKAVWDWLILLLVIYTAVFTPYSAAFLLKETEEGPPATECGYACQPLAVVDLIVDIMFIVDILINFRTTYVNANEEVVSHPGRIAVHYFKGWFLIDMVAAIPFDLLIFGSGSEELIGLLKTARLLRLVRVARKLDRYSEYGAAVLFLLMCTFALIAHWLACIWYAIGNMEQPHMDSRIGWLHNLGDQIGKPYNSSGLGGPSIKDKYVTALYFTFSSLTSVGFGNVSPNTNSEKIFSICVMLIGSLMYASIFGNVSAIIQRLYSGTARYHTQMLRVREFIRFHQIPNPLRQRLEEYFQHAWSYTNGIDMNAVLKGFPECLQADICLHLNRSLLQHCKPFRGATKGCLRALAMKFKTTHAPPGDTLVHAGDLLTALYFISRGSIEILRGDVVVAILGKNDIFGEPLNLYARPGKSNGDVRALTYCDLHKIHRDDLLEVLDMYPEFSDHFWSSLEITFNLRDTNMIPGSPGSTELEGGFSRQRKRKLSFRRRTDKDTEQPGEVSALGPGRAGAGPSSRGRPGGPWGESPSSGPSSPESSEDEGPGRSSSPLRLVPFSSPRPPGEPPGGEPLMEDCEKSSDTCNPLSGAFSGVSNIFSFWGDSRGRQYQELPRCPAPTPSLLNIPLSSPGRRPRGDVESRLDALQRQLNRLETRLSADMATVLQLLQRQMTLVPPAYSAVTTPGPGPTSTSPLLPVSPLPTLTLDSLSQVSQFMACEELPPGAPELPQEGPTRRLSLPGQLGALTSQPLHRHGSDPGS
row,SMILES,"hERG current change (%, negative = inhibition) at 10uM"
1,CCCCC1=CC2=CC(=O)C(C)(OC(=O)CC)C(=O)C2=CN1CCOC (stereo not drawn),-5.6%
2,COc1ccccc1N1CCN(C(=O)CSc2nc3ccccc3c(=O)n2CC2CCCO2)CC1 (stereo not drawn),-67.6%
3,COc1ccccc1CN1CCN(Cc2ccc(Cl)cc2)CC1.O=C(O)C(=O)O,-62.5%
4,Cc1nc(SCC(=O)NC2CCCC2)c2c(C)c(C)sc2n1,-4.48%
5,CCOC(=O)Cn1c(=N)n(CCOc2cccc(C)c2)c2ccccc21.Cl,-62.2%
6,CSCC(=O)N1CCCC(N2CCN(c3ccc(F)cc3)CC2)C1 (stereo not drawn),-22.9%
7,O=C(c1ccc(N2CCCS2(=O)=O)cc1)N1CCN(c2ccc(F)cc2)CC1,-28.9%
8,COC(=O)c1sccc1NC(=S)Nc1cc(OC)ccc1OC,30.4%
9,CC(C)Oc1ccc(S(=O)(=O)N2CCOCC2)cc1NC(=O)CN1C(=O)NC2(CCCC2)C1=O,-17.8%
10,CCOC(=O)c1[nH]c2ccc(Br)cc2c1NC(=O)CCN1CCCC(C)(C)C1,-75.7%
11,Cc1ccc(C(=O)NNC(=O)c2ccc(Br)s2)cc1S(=O)(=O)N1CCOCC1,-26.2%
12,COCCN(Cc1cc2cc3c(cc2nc1Cl)OCO3)C(=O)Nc1ccccc1OC,16.3%
13,COc1cc2c(cc1OC)C(c1cccs1)N(C(=O)C(C)C)CC2 (stereo not drawn),-19.2%
14,COc1ccc(CCNC(=O)C(=O)NCc2cccs2)cc1OC,8.95%
15,O=[N+]([O-])c1cccc(CN2CCCCCC2)c1,5.75%
16,O=S(=O)(c1ccc(Br)cc1)N1CCn2c(nc3ccccc32)C1,-7.4%
17,CC(C)c1ccc(CN2CCC(C(=O)NCc3cccnc3)CC2)cc1.O=C(O)C(=O)O,-52.1%
18,COc1cccc(CCN2CCC(CNS(=O)(=O)c3cc(-c4cc(C)no4)ccc3C)CC2)c1,-77.2%
19,O=C1NC2(CCCCCC2)C(=O)N1Cc1ccc(Br)cc1,4.06%
20,Cc1ccc(NC2c3ccccc3C(=O)N2c2cccnc2)cc1 (stereo not drawn),-21.5%
21,CCOc1cc2c(cc1OCC)CN(CC(=O)Nc1ccccc1C(=O)NC1CC1)CC2,-31.4%
22,CCOc1ccccc1-c1nc(-c2ccncc2)no1,-15.8%
23,COc1ccc(-c2nnc(NC(=O)C3CCCN3S(=O)(=O)c3cccs3)o2)cc1 (stereo not drawn),-3.47%
24,O=C(/C(=C/c1ccc(Cl)cc1)c1nc2ccccc2[nH]1)c1cccs1,2.82%

row,SMILES,"hERG current change (%, negative = inhibition) at 10uM"
1,Br.CN(CC(O)C[NH+]1CCOCC1)S(=O)(=O)[O-] (stereo not drawn),17%
2,Cc1ccc(C(=O)NCCN2C3=NC[C@H](C(C)C)N3C[C@H]2Cc2ccc(O)cc2)cc1Br,-26.3%
3,COc1ccc(OC)c(CNC(=O)Cc2c(C(=O)O)[nH]c3ccccc23)c1,15.3%
4,Cc1cnc2cc(Cl)c(Cl)cc2n1,18.2%
5,Cn1c(=O)c2c(nc(Br)n2CCCc2ccccc2)n(C)c1=O,-9.05%
6,Nc1c(Cl)ncnc1NCCc1ccc(O)cc1,9.93%
7,Cc1ccc(-c2nc(CSCC(=O)N3CCN(c4ccccn4)CC3)c(C)o2)cc1,-25%
8,COc1ccc(NC(=O)C/C(C)=N/NC(=O)COc2ccc(OC)cc2)cc1,-18.8%
9,Cc1ccc(-c2csc(NC(=O)C[n+]3cc(-c4ccccc4)n4c3CCC4)n2)cc1.[Cl-],-57%
10,Cc1c(C(=O)N2CCN(C(=O)c3ccco3)CC2)oc2c(Cl)cccc12,-34.3%
11,O=C(CN1CCN(c2ccccn2)CC1)NCc1cccs1,-26.2%
12,COc1ccc(-c2csc(NC(=O)CSc3nc(C)nc4sc(C(=O)O)c(C)c34)n2)cc1,11.9%
13,N#CC1=C(N)Oc2c(c(=O)oc3ccccc23)C1c1cccnc1 (stereo not drawn),5.62%
14,CCNC(=S)N/N=C/c1cccs1,6.26%
15,C[n+]1c(/C=C/c2ccc(O)cc2)ccc2ccccc21.[I-],-40.3%
16,Cc1ccccc1OCCNC(=O)CSc1ccc(C(F)(F)F)cc1[N+](=O)[O-],10.6%
17,O=C(c1cc(Cl)ccc1[N+](=O)[O-])n1cnc2ccccc21,-11.9%
18,Cc1ccc(NC(=O)C2(c3ccccc3)CCOCC2)c([N+](=O)[O-])c1,-22.5%
19,C#Cc1ccc([C@H]2C=C(C(=O)N3CCOCC3)O[C@@H](OCC)[C@@H]2CCCO)cc1,6.65%
20,Cc1ccc(C(=O)NC(=S)Nc2ccc(-c3cc4ccccc4oc3=O)cc2)c(C)c1,27.1%
21,COc1ccccc1NC(=O)c1sc2nc(N3CCOCC3)c3c(c2c1N)CCCC3,15.2%
22,CCOC(=O)C(CCCOc1ccccc1C)C(=O)OCC,6.43%
23,O=C(c1cc(-c2ccc(Cl)s2)nc2ccccc12)N1CCOCC1,-17%
24,Cc1cccc2cc3c(N)c(C#N)sc3nc12,21.5%

row,SMILES,"hERG current change (%, negative = inhibition) at 10uM"
1,Cc1ccc(OCC(=O)N2CCN(C(=O)c3cccc(F)c3)CC2)cc1,-13.3%
2,COc1ccc(/C=C2\SC(=O)N(CC(=O)NCCCn3ccnc3)C2=O)cc1,-44.5%
3,CCn1c(CCNC(=O)c2ccccc2Cl)n[nH]c1=S,12%
4,O=C(CCCCCN1C(=O)CCC1=O)Nc1ccc2c(c1)OCCO2,8.47%
5,CCOc1ccc(-c2c(C)n(-c3ccc(OCC)cc3)c3[n+]2CCCCC3)cc1.[O-][Cl+3]([O-])([O-])[O-],-77.7%
6,CC(=O)N1c2ccc(S(=O)(=O)N(C)CC(=O)NC3CCCC3)cc2CC1C (stereo not drawn),-23.1%
7,CC(=C/c1ccc(C(C)C)cc1)/C=N/NC(=O)Cn1nnnc1N,17.3%
8,CN(Cc1ccccc1F)c1nc(-c2cccnc2)nc2ccccc12,3.92%
9,CCN1/C(=C/C(C)=O)Sc2ccc(OC)cc21,-12.7%
10,CCN(CC)CCCn1c2c(c(SCC(=O)N3CCCc4ccccc43)nc1=O)CCC2,-22.9%
11,CCOC(=O)c1cc2sc(C)cc2n1CC(=O)N1CCOCC1,7.06%
12,Cc1c(NC(=O)c2cc3c(=O)n4ccccc4nc3s2)c(=O)n(-c2ccccc2)n1C,8.11%
13,C/C(=C1/SC(N2CCCC2)=NC1=O)c1ccc(Br)cc1,-76.7%
14,CCn1cc(C(=O)O)c(=O)c2cnc(N3CCN(C(=S)Nc4ccccc4Cl)CC3)nc21,-4.66%
15,Cc1ccc(Cn2c(C)nc3c(c2=O)c2nc4ccccc4nc2n3Cc2ccco2)cc1,5.72%
16,O=C(C(=O)N1CCN(c2ccccc2)CC1)c1c[nH]c2ccccc12,4.09%
17,CN1C(C(=O)NCc2cccc(Br)c2)CC2Cn3c(nc4cc5ccccc5cc43)C21 (stereo not drawn),-62%
18,CCCCOCCCn1c(N)c(C(=O)OCCOC)c2nc3ccccc3nc21,-32.9%
19,O=C(C1=C[C@@H](C2CC2)C[C@@H](OCc2ccc(CO)cc2)O1)N1CCN(Cc2ccccc2)CC1,-58.7%
20,O=C(/C=C/c1ccccc1)Nc1cccnc1,-26%
21,Cn1c(O)c(C(=Nc2ccccc2)SCc2ccccc2Cl)c(=O)n(C)c1=O,21.5%
22,CC(C)(C)C(=O)COC(=O)c1cc(-c2ccncc2)nc2ccccc12,-8.43%
23,CCOc1ccc(C(=O)N2CCN(C(=O)c3ccco3)CC2)cc1OCC,-5.57%
24,CN1CCN(C(=O)COc2ccc(N(C)S(=O)(=O)c3ccc(F)cc3)cc2)CC1,-4.56%

row,SMILES,"hERG current change (%, negative = inhibition) at 10uM"
1,O=C(NCCc1ccccc1Cl)C1CCC(=O)N(Cc2ccc(Cl)cc2)C1 (stereo not drawn),-56.8%
2,COc1ccc(CN2CCC(CO)(Cc3ccccc3C(F)(F)F)CC2)c(F)c1,-67.3%
3,CCN(CC)S(=O)(=O)c1cccc(NC(=O)COc2ccc(Cl)cc2Br)c1,2.59%
4,O=C(CN1C(=O)S/C(=C\c2ccccc2)C1=O)Nc1cc([N+](=O)[O-])ccc1O,6.11%
5,Cc1cc(C(=O)N2CCCC(N3CCN(c4cccc(C(F)(F)F)c4)CC3)C2)no1 (stereo not drawn),-2.14%
6,CCN(CC)S(=O)(=O)c1ccc(OC)nc1,10.4%
7,Cc1cccc(NC(=O)C2CCN(C(=O)c3ccc(Cl)cc3)CC2)n1,-51.5%
8,CN1/C(=C\C=N\O)C(C)(C)c2ccccc21,17.1%
9,Cc1cc(C)n(-c2nc(SCC(=O)N3CCCC3)c3c4c(sc3n2)CCCC4)n1,-9.29%
10,CCn1c(COc2ccccc2C)nc2ccccc21,4.07%
11,Cc1ccc(S(=O)(=O)NCCC(=O)N2CCN(Cc3ccccc3)CC2)cc1,11%
12,CCCCCn1c(N(C)Cc2ccccc2)nc2c1c(=O)[nH]c(=O)n2C,-17.1%
13,Clc1ccc(Oc2ncnc3oc(-c4ccccc4)cc23)cc1,4.39%
14,Cc1ccc(CN2CCN(/N=C/c3cccnc3)CC2)c(C)c1,-47.5%
15,Cc1cc(C)n(-c2nc(SCCN(C)C)c3c4c(sc3n2)COC(C)(C)C4)n1,-59.1%
16,CC(C)(C)OC(=O)N1C[C@H](O)C[C@H]1C(=O)OCC(=O)c1ccc([N+](=O)[O-])cc1,-63.4%
17,COc1ccc(C(=O)NC(=S)Nc2ccc(N3CCN(C(C)=O)CC3)cc2)cc1[N+](=O)[O-],-2.14%
18,COc1ccc(C(C(=O)NC2CCCC2)N(C(=O)c2snc(C(N)=O)c2N)C2CCCC2)cc1OC (stereo not drawn),5.77%
19,CC1CN(CC(O)COc2ccc(C(=O)c3ccccc3)cc2)CC(C)O1 (stereo not drawn),-63.3%
20,CCc1nc(N[C@@H](Cc2c[nH]c3ccccc23)C(=O)O)c2oc3ccccc3c2n1,8.39%
21,C/C(=N/NS(=O)(=O)c1ccc(C)cc1)c1ccc2c(c1)OCO2,13%
22,CCCCC(=O)N1CCN(c2ccc(OC)cc2[N+](=O)[O-])CC1,-64.5%
23,O=C1C(C2=NC(C(=O)O)C3C(=O)N(c4ccc(Cl)cc4)C(=O)C23)=C(O)c2ccccc21 (stereo not drawn),2.54%
24,O=C(NCCN1CCCCC1)Nc1ccc(Br)cc1,-52.4%
